Unmarked numbers belong to inactive results. Activity calls are given as the source filed them.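 How the source made its calls: active means average half-effect concentration of 10 µM or less in every one of the four cell panels; inactive means the rest.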

The test system of the assay is HL-1. The assay can be described thus: protection of cardiomyocytes from stress damage, SAR follow-up, cell-based, panel, H9c2 and HL-1, H2O2, 2-deoxyglucose, ATP luminescence (AID 651642).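 Further: plate controls were H2O2 plus DMSO for no effect and cells kept without H2O2 for full effect.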 To be noted: H9c2/HL-1 cardiomyocyte H2O2 oxidative damage, mean of runs; activity: with H2O2, at 0.154 µM; outcome: with H2O2.
Take `COc1ccc2c(c1OC)C(=O)N1c3ccccc3C(=O)N(Cc3cccc(Cl)c3Cl)C21` (configuration not stated): the activity is 4.4%. Regarding `CCOC(=O)c1cccc(NC(=O)c2cc(-c3cc(OC)c(OC)c(OC)c3)nc3cc(Cl)ccc23)c1`, the activity was 1.44%.

Take `COc1cc(-c2cc(C(=O)Nc3cccc(C(N)=O)c3)c3ccccc3n2)cc(OC)c1OC`: the activity was -0.415% (active). Take `COc1cc(-c2cc(C(=O)Nc3cccc(C(=O)N(C)C)c3)c3ccccc3n2)cc(OC)c1OC`: the activity was 0.987% (active). The result for `COc1ccc2c(c1OC)C(=O)N1c3ccccc3C(=O)N(Cc3c(Cl)cccc3Cl)C21` (configuration not stated) reads 2.81%; that for `COc1cc(-c2cc(C(=O)NCC(=O)Nc3ccc(C(C)=O)cc3)c3ccccc3n2)cc(OC)c1OC`, 0.684%. In the case of `COc1ccc2nc(-c3cc(OC)c(OC)c(OC)c3)cc(C(=O)NCC(=O)Nc3ccc(C(C)=O)cc3)c2c1` it was -1.7% (active); in that of `COc1cc(-c2cc(C(=O)Nc3cccc(C(=O)Nc4ccccc4)c3)c3ccccc3n2)cc(OC)c1OC`, -3.29%; in that of `COc1cc(-c2cc(C(=O)Nc3cccc(C(C)=O)c3)c3cc(F)ccc3n2)cc(OC)c1OC`, -2.5% (active). For `CCOC(=O)c1cccc(NC(=O)CNC(=O)c2cc(-c3cc(OC)c(OC)c(OC)c3)nc3ccc(Br)cc23)c1`, the activity was -0.604% (active). Take `CCOC(=O)c1cccc(NC(=O)CNC(=O)c2cc(-c3cc(OC)c(OC)c(OC)c3)nc3ccccc23)c1`: the activity was -0.899%. In the case of `COc1cc(-c2cc(C(=O)NCC(=O)Nc3ccc(C(C)=O)cc3)c3cc(C)ccc3n2)cc(OC)c1OC`, the activity is 4.62% (active). Consider `COc1cc(-c2cc(C(=O)NCC(=O)Nc3cccc(C(C)=O)c3)c3ccccc3n2)cc(OC)c1OC`, for which the activity was -2.38% (active). Turning to `COc1cc(-c2cc(C(=O)Nc3cccc(C(C)=O)c3)c3ccc(Cl)cc3n2)cc(OC)c1OC`, the activity was -6.29% (active). In the case of `CCOC(=O)c1cccc(NC(=O)c2cc(-c3cc(OC)c(OC)c(OC)c3)nc3ccc(Br)cc23)c1` it was 0.456%.

For `CCOC(=O)c1ccccc1NC(=O)c1cc(-c2cc(OC)c(OC)c(OC)c2)nc2ccccc12`, the activity was -1.41%. The result for `CCOC(=O)c1cccc(NC(=O)CNC(=O)c2cc(-c3cc(OC)c(OC)c(OC)c3)nc3c(Cl)cccc23)c1` reads -2.82%; that for `CCOC(=O)c1cccc(NC(=O)c2cc(-c3cc(OC)c(OC)c(OC)c3)nc3ccc(F)cc23)c1`, 5.11% (active).

For `COc1cc(-c2cc(C(=O)NCC(=O)Nc3cccc(C(C)=O)c3)c3cccc(Cl)c3n2)cc(OC)c1OC`, the activity was 8.31%.

As for `CCOC(=O)c1cccc(NC(=O)c2cc(-c3cc(OC)c(OC)c(OC)c3)nc3ccc(OC)cc23)c1`, the activity was 8.27%. Take `COc1ccc2c(c1OC)C(=O)N1c3ccccc3C(=O)N(Cc3ccc(F)cc3)C21` (configuration not stated): the activity is -2.95%.

`COc1cc(-c2cc(C(=O)Nc3cccc(C(=O)N4CCOCC4)c3)c3ccccc3n2)cc(OC)c1OC`: the activity is -0.415%. In the case of `COc1cc(-c2cc(C(=O)Nc3cccc(C(C)=O)c3)c3cc(C)ccc3n2)cc(OC)c1OC` it was 2.4% (active); in that of `COc1ccc2c(c1OC)C(=O)N1c3ccccc3C(=O)N(Cc3cccc(Br)c3)C21` (configuration not stated), 0.759%; in that of `CCOC(=O)c1cccc(NC(=O)CNC(=O)c2cc(-c3cc(OC)c(OC)c(OC)c3)nc3ccc(F)cc23)c1`, 2.27% (active). As for `COc1ccc2c(c1OC)C(=O)N1c3ccccc3C(=O)N(Cc3ccccc3Br)C21` (configuration not stated), the activity was -0.68%.

As for `COc1ccc2c(c1OC)C(=O)N1c3ccccc3C(=O)N(Cc3cccc(F)c3)C21` (configuration not stated), the activity was 0.0397%. Consider `COc1ccc2c(c1OC)C(=O)N1c3ccccc3C(=O)N(Cc3ccc(C)cc3C)C21` (configuration not stated), for which the activity was -0.945%.

As to `CCOC(=O)c1ccc(NC(=O)c2cc(-c3cc(OC)c(OC)c(OC)c3)nc3ccccc23)cc1`, the activity was 0.646%.

As for `COc1cc(-c2cc(C(=O)NCC(=O)Nc3ccc(C(C)=O)cc3)c3cc(F)ccc3n2)cc(OC)c1OC`, the activity was 1.92% (active). In the case of `CCOC(=O)c1cccc(NC(=O)c2cc(-c3cc(OC)c(OC)c(OC)c3)nc3ccccc23)c1`, the activity was 0.2% (active). The result for `CCOC(=O)c1cccc(NC(=O)c2cc(-c3cc(OC)c(OC)c(OC)c3)nc3c(Cl)cccc23)c1` reads 5.38%.

(Values after PubChem BioAssay AID651642 (Sanford-Burnham Center for Chemical Genomics, 2012).)
